Screening results from PubChem BioAssay.
VCAM1 pot: enhances TNF alpha induced VCAM1 expression in HUVEC; AID 808; HUVEC TNFa-stimulated VCAM-1 immunofluorescence, high-content imaging; scaled per plate to unstimulated/TNFa-only wells; 0.19% of 93,000 active; activation, % at 2 µM;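 active = activation above the screen mean plus 3 SD, with well images confirming the hit on visual review, cut at about 28% in these data, passing the limit was not always enough; inconclusive = activation above that limit but images do not confirm it; inactive = activation not above that limit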;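 also: signal is the number of cytoplasmic VCAM-1 stained grains per positive cell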
VCAM1 pot confirm: enhancers of VCAM1 induction in HUVEC – imaging, triplicate retest, confirmation. HUVEC TNFa-stimulated VCAM-1 immunofluorescence imaging. shares compounds with VCAM1 pot. activation, % at 2 µM. 230 tested, under 10 active;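 active = activation above 30% in triplicate retests at 2 µM, then confirmed by visual review of the well images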;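 also: scaled per plate between unstimulated and TNFa-stimulated DMSO control wells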
The depositor's hits bear a star; ? = inconclusive. Many of the other results were omitted from the sample, so hits are more common in it than they were.

SMILES | VCAM1 pot | others
CC1CCCN(CC(=O)Nc2ccc(S(=O)(=O)NC3CCCCC3)cc2)C1 (stereo not drawn) | -7.4
Cc1cccc(Oc2coc3cc(OC(=O)c4cc5ccccc5oc4=O)ccc3c2=O)c1 | -22.4
Nc1nnc(SCc2ccccc2F)n1-c1ccccc1 | -9.0
COc1cccc(CNC(=O)c2ccc(S(=O)(=O)N3CCCC3)cc2)c1 | 79.5* | VCAM1 pot confirm=-17.3
CCOc1ccc(CCNC(=O)Cn2c(=O)oc3ccccc32)cc1OCC | 0.0
CCOc1nc(-c2ccncc2)nc2ccccc12 | 43.4* | VCAM1 pot confirm=-8.9
CCCOC(=O)CSC1=C(C#N)C(c2ccccc2OC)C(C#N)C(=O)N1 (stereo not drawn) | -91.6
Cc1nc(-c2ccccc2)cc(N2CCCC2)n1 | 61.4* | VCAM1 pot confirm=-7.7
S=C(NN=C1CCCCCC1)Nc1ccc(Cl)cc1 | 35.1* | VCAM1 pot confirm=-24.7
CCCCOC(=O)Nc1nc(CC(=O)OCC)cs1 | ? | VCAM1 pot confirm=-6.9
CS(=O)(=O)N1CCCC(C(=O)NCc2ccc(F)cc2Cl)C1 (stereo not drawn) | -8.0
COc1cccc(CNC(=O)C2CCN(S(=O)(=O)c3ccc4c(c3)CCC(=O)N4)CC2)c1 | -3.4
C=CCc1c(C)nc(SC)nc1Nc1ccc(C)cc1 | 0.2
O=C(CSc1nnnn1-c1ccc2c(c1)OCO2)NCc1ccccc1 | -0.3
Cn1c(SCC(=O)NC2CC2)nnc1-c1cccc(NC(=O)c2ccccc2F)c1 | 0.4
CCOC(=O)C1CCN(c2c(NCCCN(CC)c3ccccc3)c(=O)c2=O)CC1 | -24.1
CCOC(=O)c1ccc(-n2[nH]c(-c3ccccc3)cc2=O)cc1 | 5.3
CCCC(C(=O)NC1CCCC1)N(CCCN1CCOCC1)C(=O)c1snc(C(N)=O)c1N (stereo not drawn) | -78.3
Cc1cccc(Oc2ccc(C(=O)NC3CCSC3=O)cn2)c1C (stereo not drawn) | 12.4
O=C(NNC(=O)c1sccc1-n1cccc1)c1cccc(Cl)c1 | -3.7
O=C(Cn1nc(Cc2ccncc2)c2ccccc2c1=O)N1CCc2ccccc2C1 | -2.7
O=C(CSc1nc2ccccc2[nH]1)c1ccc2c(c1)OCO2 | 3.2
CCCCCOP(=O)(OCCCCC)C1(NS(=O)(=O)c2ccccc2)C=CC(=O)c2ccccc21 (stereo not drawn) | -4.9
CCOC(=O)c1nnc2c(Br)c(-c3ccccc3)nn2c1C | 4.9
C=CCc1ccc(OCc2ccc(C(=O)OC)o2)c(OC)c1 | -0.5
SMILES | VCAM1 pot | others
Cc1nc2ncnn2c(N2CCN(C(=O)Cc3cccs3)CC2)c1C | -0.9
O=C(O)c1ccc(NC(CSCc2cccc(F)c2)C(=O)O)c([N+](=O)[O-])c1 (stereo not drawn) | 2.7
COc1cccc(Cn2cnc3c(NS(=O)(=O)c4cccc(Cl)c4Cl)c(C)c(C)cc32)c1 | -0.7
O=C(Nc1ccccc1)N1CCCc2ccccc21 | 9.6
CCOc1ccc(S(=O)(=O)NCCC(=O)NCc2ccco2)cc1 | 1.2
CCOC(=O)Cc1csc(NC(=O)c2ccc(C)o2)n1 | -5.6
Cc1c(NC(=O)c2cc3nc(-c4ccc(Br)cc4)cc(C(F)(F)F)n3n2)c(=O)n(-c2ccccc2)n1C | 4.9
CCOC(=O)c1cnc2c(-c3ccccc3)cnn2c1N | ? | VCAM1 pot confirm=-4.4
N#Cc1cc2c(=O)n3ccccc3nc2n(CC2CCCO2)c1=N (stereo not drawn) | 47.0*
COc1cc(/C=C(/C#N)C(=O)NCCc2c[nH]c3ccccc23)ccc1OCc1ccccc1F | -36.8
COc1cccc(N/C=C(\C#N)c2ccc(OCCCF)cc2)c1 | 0.0
Cc1cccc(C(=O)Nc2ccccc2C(=O)OCc2c(C)noc2C)c1 | -2.7
CCCc1nnc(SCC(=O)O)n1/N=C/c1ccc2c(c1)OCO2 | -48.4
Cc1nonc1NC(=O)c1ccc(Cl)c(S(=O)(=O)N2CCCCC2)c1 | -2.2
O=c1c2ccccc2nc(/C=C/c2ccc([N+](=O)[O-])o2)n1CCCO | -57.6
COc1ccccc1CC(=O)N1CCCc2ccccc21 | -19.2
COC(=O)c1sc(=S)n(-c2cccc(Cl)c2)c1N | -7.9
C#CCOC(=O)c1ccccc1C(=O)O | 4.1
C=CCc1cccc2cc(C(=O)N3CCN(C(=O)c4ccco4)CC3)c(=O)oc12 | -2.8
c1ccc(COc2ccc(OCCCCN3CCCCC3)cc2)cc1 | 38.5* | VCAM1 pot confirm=-13.0
O=S(=O)(NCc1ccccc1)c1ccc(S(=O)(=O)N(Cc2ccccn2)C2CCCC2)cc1 | ? | VCAM1 pot confirm=-12.9
O=C(Nc1cccc2ccccc12)N1CCc2ccccc2C1 | -2.6
Nc1ccc(Oc2ccc3nc(-c4ccccc4)c(-c4ccc([N+](=O)[O-])cc4)nc3c2)cc1 | 5.1
CCc1nnc(NC(=O)CN2CCOCC2)s1 | 85.1* | VCAM1 pot confirm=-10.4
CCOc1ccccc1N(CC(=O)N1CCCCCC1)S(C)(=O)=O | 2.3
Cc1oc(C(=O)O)cc1CSCc1cc(C(=O)O)c(C)o1 | 3.8
Cc1cc(C)c(C#N)c(=N)o1 | 2.7
Cc1ccc(NC(=O)CCc2ccc(S(=O)(=O)N3CCOCC3)cc2)c(C)c1 | 3.6
Cc1cc(NCCN(C)C)n2nc(-c3cccs3)cc2n1 | 40.9* | VCAM1 pot confirm=-10.3
